Test results published in PubChem BioAssay (NCATS).
Inconclusive results are not listed. Values without a mark were called inactive. Calls of active or inactive are those of the source. Calls come from the whole dose curve; as a rule, active = well fitted inhibition curve with a large enough effect; inconclusive = small, poorly fitted or top-dose-only effect; inactive = no such curve, though single readings can be large or run the other way.

Target: Cytochrome P450 2D6 (Homo sapiens) (UniProt P10635)
Experiment: qHTS for inhibitors of CYP2D6 against the NCATS DSHEA and TCM libraries (AID 1919972)
Conditions: CYP2D6 enzymatic inhibition, luminescence qHTS; series mostly up to 34.1 µM; activity change, negative = inhibition: at the top concentration
In short: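 CYP2D6 enzyme with pro-luciferin substrate in manufacturer buffer (typically 100 mM KPO4), preincubated 15 min RT with substances (most at 19.5 nM upward); NADPH regeneration system (1x) started 30–45 min RT reaction; P450-Glo luminescence read after 30 min; quinidine as intraplate control.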
% is set by controls: 0 for no effect and ±100 for the full control effect.

Cytochrome P450 2D6 (Homo sapiens), sequence (P10635 whole entry, looked up): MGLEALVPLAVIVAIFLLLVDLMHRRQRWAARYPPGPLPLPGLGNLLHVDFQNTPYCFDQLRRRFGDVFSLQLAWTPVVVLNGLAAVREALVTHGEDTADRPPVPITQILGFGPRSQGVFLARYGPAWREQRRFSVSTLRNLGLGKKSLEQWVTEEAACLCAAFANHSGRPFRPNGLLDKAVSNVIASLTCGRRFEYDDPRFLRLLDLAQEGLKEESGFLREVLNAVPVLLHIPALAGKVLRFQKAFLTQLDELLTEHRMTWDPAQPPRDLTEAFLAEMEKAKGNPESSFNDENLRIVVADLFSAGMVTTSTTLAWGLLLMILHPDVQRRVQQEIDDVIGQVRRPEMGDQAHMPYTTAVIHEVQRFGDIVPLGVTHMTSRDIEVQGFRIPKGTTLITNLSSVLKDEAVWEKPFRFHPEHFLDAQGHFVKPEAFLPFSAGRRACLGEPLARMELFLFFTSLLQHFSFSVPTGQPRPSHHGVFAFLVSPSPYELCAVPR

SMILES | activity change, negative = inhibition [%]
CCCCCCCCCC(=O)O | 4.21
O=C(O)CC(O)(CC(=O)O)C(=O)O | 3.33
C=C1[C@H]2CC[C@H](C(=O)O)[C@@]23CC[C@H](C3)C1(C)C | 1.81

Target: Cytochrome P450 2C9 (Homo sapiens) (UniProt P11712)
Experiment: qHTS for inhibitors of CYP2C9 against the NCATS DSHEA and TCM libraries (AID 1919973); note: potency is the fitted concentration of half-maximal effect;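 for activity change, negative = inhibition: luminogenic pro-luciferin CYP2C9 substrate turned into luciferin with NADPH regeneration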
Conditions: recombinant CYP2C9 enzyme activity, luminescence; series mostly up to 34.1 µM; activity change, negative = inhibition: at the top concentration
In short: (§1)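 Concentration-response screening with isoform-matched pro-luciferin substrates. The CYP reaction was initiated by NADPH regenerating solution and ran 30-45 min in darkness at room temperature.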

Cytochrome P450 2C9 (Homo sapiens), sequence (P11712 whole entry, looked up): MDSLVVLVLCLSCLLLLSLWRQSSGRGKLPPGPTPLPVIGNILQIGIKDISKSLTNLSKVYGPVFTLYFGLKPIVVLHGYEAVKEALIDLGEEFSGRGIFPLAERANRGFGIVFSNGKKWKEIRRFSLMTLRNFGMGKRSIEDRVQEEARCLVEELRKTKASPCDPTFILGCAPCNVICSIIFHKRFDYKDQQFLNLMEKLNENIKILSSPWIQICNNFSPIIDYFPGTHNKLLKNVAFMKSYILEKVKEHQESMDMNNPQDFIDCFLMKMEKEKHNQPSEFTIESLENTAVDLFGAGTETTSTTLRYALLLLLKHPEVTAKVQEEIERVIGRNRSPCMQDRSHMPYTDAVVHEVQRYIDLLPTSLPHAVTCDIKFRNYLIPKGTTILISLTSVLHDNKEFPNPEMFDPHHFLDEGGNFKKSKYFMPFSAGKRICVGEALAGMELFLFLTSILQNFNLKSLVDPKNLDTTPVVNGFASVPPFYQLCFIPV

SMILES | activity change, negative = inhibition [%] | Potency
CCCCCCCCCC(=O)O | -6.29 | 
CC(=O)C1=C(O)C=C2Oc3c(C(C)=O)c(O)c(C)c(O)c3[C@]2(C)C1=O |  | 4.47 µM (active)
O=C(O)CC(O)(CC(=O)O)C(=O)O | 13.8 | 
C=C1[C@H]2CC[C@H](C(=O)O)[C@@]23CC[C@H](C3)C1(C)C | -15.1 | 

Target: Cytochrome P450 2C19 (Homo sapiens) (UniProt P33261)
Experiment: qHTS for inhibitors of CYP2C19 against the NCATS DSHEA and TCM libraries (AID 1919974);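 note: luminescence from luciferin released by CYP2C19 oxidation of a pro-luciferin substrate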; note: potency is the fitted concentration of half-maximal effect
Conditions: CYP2C19 enzyme inhibition, luminescence qHTS; series mostly up to 34.1 µM; activity change, negative = inhibition: at the top concentration
In short: as §1

Cytochrome P450 2C19 (Homo sapiens), sequence (P33261 whole entry, looked up): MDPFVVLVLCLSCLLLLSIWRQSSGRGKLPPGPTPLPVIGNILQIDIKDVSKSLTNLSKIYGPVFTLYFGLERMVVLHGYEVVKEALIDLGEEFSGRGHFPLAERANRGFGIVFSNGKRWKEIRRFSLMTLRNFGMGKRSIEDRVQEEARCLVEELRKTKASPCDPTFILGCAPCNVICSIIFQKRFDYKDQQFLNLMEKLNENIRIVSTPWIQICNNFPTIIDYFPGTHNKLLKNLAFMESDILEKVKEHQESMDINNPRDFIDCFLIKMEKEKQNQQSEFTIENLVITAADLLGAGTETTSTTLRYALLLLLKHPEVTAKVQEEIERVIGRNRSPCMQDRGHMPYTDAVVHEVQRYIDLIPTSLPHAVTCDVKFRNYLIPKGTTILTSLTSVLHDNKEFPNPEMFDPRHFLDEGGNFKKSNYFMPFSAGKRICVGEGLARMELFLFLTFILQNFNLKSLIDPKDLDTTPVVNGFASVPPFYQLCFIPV

SMILES | activity change, negative = inhibition [%] | Potency
CCCCCCCCCC(=O)O | 18.8 | 
CC(=O)C1=C(O)C=C2Oc3c(C(C)=O)c(O)c(C)c(O)c3[C@]2(C)C1=O |  | 3.98 µM (active)
O=C(O)CC(O)(CC(=O)O)C(=O)O | 35.2 | 
C=C1[C@H]2CC[C@H](C(=O)O)[C@@]23CC[C@H](C3)C1(C)C | -13.6 | 
